Measurements: PubChem BioAssay AID588591 (National Center for Advancing Translational Sciences (NCATS), 2011)
The whole screen tested about 390,000 compounds, of which about 4,700 (1.2%) were called active. A call without a number means that no potency is given here. Roughly 4% stayed inconclusive and do not appear here. Calls come from the whole dose curve; as a rule, active = well fitted inhibition curve with a large enough effect; inconclusive = small, poorly fitted or top-dose-only effect, or another doubt; inactive = no such curve, though single readings can be large or run the other way. The sample as a whole holds a higher share of actives than the screen did.

What follows are compounds tested against DNA polymerase eta (Homo sapiens) (UniProt Q9Y253) (assay: qHTS for Inhibitors of Polymerase Eta). Conditions: recombinant Pol eta, fluorescent DNA replication assay; series mostly up to 114 µM.
DNA polymerase eta (Homo sapiens), sequence (Q9Y253 whole entry, looked up): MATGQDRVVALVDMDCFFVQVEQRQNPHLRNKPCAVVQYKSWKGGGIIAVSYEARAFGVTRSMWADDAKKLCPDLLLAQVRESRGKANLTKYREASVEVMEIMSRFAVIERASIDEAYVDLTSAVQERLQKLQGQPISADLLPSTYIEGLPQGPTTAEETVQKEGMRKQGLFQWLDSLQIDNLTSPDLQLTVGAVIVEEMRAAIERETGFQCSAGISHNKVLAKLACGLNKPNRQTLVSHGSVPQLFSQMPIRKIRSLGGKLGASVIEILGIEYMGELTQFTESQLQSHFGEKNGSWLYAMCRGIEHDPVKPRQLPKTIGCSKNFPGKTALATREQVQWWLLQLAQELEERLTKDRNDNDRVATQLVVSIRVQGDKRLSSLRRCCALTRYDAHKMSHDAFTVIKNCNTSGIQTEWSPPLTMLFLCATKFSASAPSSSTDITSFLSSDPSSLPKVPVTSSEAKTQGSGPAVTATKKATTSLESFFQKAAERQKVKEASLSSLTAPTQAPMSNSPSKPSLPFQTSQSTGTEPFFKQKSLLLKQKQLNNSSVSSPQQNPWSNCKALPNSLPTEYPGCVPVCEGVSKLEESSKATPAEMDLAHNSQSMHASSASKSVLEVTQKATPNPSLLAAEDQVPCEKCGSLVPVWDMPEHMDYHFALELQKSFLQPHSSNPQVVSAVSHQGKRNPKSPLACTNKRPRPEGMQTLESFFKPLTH
Excerpt: The Y-family of DNA polymerases, such as Pol eta, are specifically involved in DNA repair. Pol eta copies undamaged DNA with a lower fidelity than other DNA-directed polymerases. However, it accurately replicates UV-damaged DNA; when thymine dimers are present, this polymerase inserts the complementary nucleotides in the newly synthesized DNA, thereby bypassing the lesion and suppressing the mutagenic effect of UV-induced DNA damage. […] Thus, while pol eta's (and most likely iota's) normal function is to protect humans against the deleterious consequences of DNA damage, under certain conditions they can have deleterious effects on human health. As a consequence, we propose to utilize a high throughput replication assay to identify small molecule inhibitors of pol eta. In a collaboration between the National Institute of Child Health & Human Development (NICHD) and NIH Chemical Genomics Center, a high-throughput, fluorescent screen was developed to screen the NIH Molecular Libraries Small Molecule Repository (MLSMR). This screen is used to identify inhibitors of pol eta. NIH Chemical Genomics Center [NCGC] NIH Molecular Libraries Probe Centers Network [MLPCN] MLPCN Grant: MH090825 Assay Submitter (PI): Roger Woodgate, NICHD)
Three microliters of reagents (buffer in column 3 and 4 as negative control and 10 nM Pol eta in columns 1, 2, and 5-48) were dispensed into a 1,536-well black solid-bottomed plate. Compounds (23 nL) were transferred via Kalypsys pin tool equipped with 1536-pin array. The plates were then incubated for 15 min at room temperature, and 1 µL substrate (50 nM final concentration) was added to start the reaction and kinetically read twice at 0 min and 10 min on the Viewlux reader
Potency is the fitted concentration of half-maximal effect.

Row | SMILES | Potency
1 | Cc1csc(SCC(=O)Nc2sccc2C#N)n1 | 79.4 µM (active)
2 | CC(NC(=O)c1cc2c(=O)n3ccccc3nc2n(C(C)C)c1=N)c1ccccc1 (stereo not drawn) | inactive
3 | OC[C@H]1O[C@@H](n2cnc3c(NC4CCCC4)ncnc32)[C@H](O)[C@H]1O | inactive
4 | COc1ccccc1C(=O)N/C(=C/c1ccc2c(c1)OCO2)C(=O)Nc1cccc(C(=O)O)c1 | inactive
5 | Cc1cc(C(C)(C)C)cc(S(=O)(=O)Nc2ccc(C(=O)O)cc2)c1C | inactive
6 | COc1cc(/C=C2/C(=O)NN(c3ccc(F)cc3)C2=O)cc([N+](=O)[O-])c1O | 44.7 µM (active)
7 | CCOc1ccc(NC(=O)C(C)N2C(=O)c3ccccc3C2=O)cc1 (stereo not drawn) | inactive
8 | Cc1ccc2nc(-c3ccc(O)cc3)c(Nc3ccc4c(c3)OCO4)n2c1 | inactive
9 | Clc1ccccc1CSc1nncn2c1cc1occc12 | inactive
10 | Cn1nnc2c(N3CCN(c4ccccc4)CC3)ncnc21 | inactive
11 | COc1ccc2oc(C(=O)NCC(Cc3ccccc3)N(C)C)c(C)c2c1 (stereo not drawn) | inactive
12 | CCC(=O)N1CCc2cc(CNS(=O)(=O)c3ccc(Br)s3)ccc21 | inactive
13 | COc1ccc(Nc2ncc3c(n2)CCN(C(=O)OC(C)(C)C)C3)cc1 | inactive
14 | Cc1ccc(N(Cc2ccccc2O)C(=O)c2ccccc2F)cc1 | inactive
15 | O=C(OCC(=O)c1cccs1)c1ccc([N+](=O)[O-])o1 | inactive
16 | O=C(O)c1ccc2c(=O)n3c(nc2c1)/C(=C/c1ccc(OC(F)F)cc1OC(F)F)CC3 | inactive
17 | Cc1cc(NC(=O)CSc2ncc(C(=O)Nc3ccc(Cl)cc3)c(=O)n2C)no1 | inactive
18 | O=C(CSc1cn(CC(=O)N2CCOCC2)c2ccccc12)Nc1ccccc1 | inactive
19 | CN1C(=O)/C(=C/c2ccco2)SC1=Nc1cccc(C(=O)O)c1 | 35.5 µM (active)
20 | C#CCOCCOCCOCCNc1nc(N2CCN(C(=O)CCCCCCCCCCNC(=O)[C@H](CCCCN)n3cc(C)nn3)CC2)nc(N2CCN(C(=O)CCCCCCCCCCNC(=O)[C@H](CO)n3cc(CCCSC)nn3)CC2)n1 | 89.1 µM (active)
21 | Cc1cccc(NC(=O)CSc2nc3c(c(=O)[nH]2)CCCC3)c1C | inactive
22 | CC(=O)c1cc(-c2ccccc2)[nH]c1N1CCCC1 | inactive
23 | CCN(CC)c1ccc(NC(=O)CN2CCN(CC(=O)Nc3ccc(Cl)cc3)CC2)cc1 | inactive
24 | COc1ccc(CCNc2ncnc3onc(-c4ccc(Cl)cc4)c23)c(OC)c1 | inactive

Row | SMILES | Potency
25 | CC(=O)Nc1ccc(C(=O)OCC(=O)Nc2ccc([N+](=O)[O-])cc2C(F)(F)F)cc1 | inactive
26 | O=C(O)c1ccc(Nc2nc(-c3ccccc3)c3cc(Br)ccc3n2)cc1 | inactive
27 | O=C(Nc1ccc2cn[nH]c2c1)c1ccc(S(=O)(=O)N2CCOCC2)cc1 | inactive
28 | Cc1cc(C)c(C(=O)CSc2nc(C)cc(=O)[nH]2)c(C)c1 | inactive
29 | CN=C1S/C(=C\c2c(OC)cc(OC)cc2OC)C(=O)N1C | inactive
30 | O=C(O)c1ccc2c(c1)C(=O)N(c1ccc(/C=C/C(=O)c3ccccc3)cc1)C2=O | 22.4 µM (active)
31 | CCOc1ccc(NC(=O)c2ccc(CSc3nnnn3C)cc2)cc1 | inactive
32 | COc1cccc(-n2ccn(CC(=O)NCc3ccc(C)cc3)c(=O)c2=O)c1 | inactive
33 | COc1cccc2c1cc1c(=O)n(CC(=O)N3CCN(c4cccc(Cl)c4)CC3)nc(C)n12 | inactive
34 | CCOc1ccc(Nc2oc(/C=C/c3ccc(F)cc3)nc2C#N)cc1 | inactive
35 | O=C(NCc1ccccc1)C1=C[C@@H](c2ccccc2)C[C@@H](OCCCCO)O1 | inactive
36 | COC1=C/C(=C/c2c(N)n3nc(CC(=O)N4CCOCC4)sc3nc2=O)C=CC1=O | 44.7 µM (active)
37 | Cc1ccccc1N1CC(C(=O)Nc2nnc(SCCC3OCCO3)s2)CC1=O (stereo not drawn) | 20 µM (active)
38 | CCOc1ccccc1NC(=O)Cc1cccs1 | 44.7 µM (active)
39 | CC(C)(C)OC(=O)N1CCC(c2c(C(=O)N3CCc4ccccc4C3)cnn2-c2ccc(F)cc2)CC1 | inactive
40 | Cc1ccc(Cc2cnc(N)s2)o1 | 79.4 µM (active)
41 | COc1ccc(/C=C/C(=O)c2cc(Br)ccc(=O)c2O)cc1 | 31.6 µM (active)
42 | Cc1ccc(CN(C(=O)c2ccccc2[N+](=O)[O-])c2ccccn2)cc1 | inactive
43 | Cc1nc2nc(SCC(=O)NC3CCC(C)CC3)nn2c(C)c1Cc1ccccc1Cl (stereo not drawn) | inactive
44 | COc1ccccc1CNc1nccn(-c2ccc(F)cc2)c1=O | inactive
45 | CCOC(=O)C1CCC(CN(Cc2ccc(OC)cc2)S(=O)(=O)c2ccc(F)c(C(=O)Nc3cc(C)ccc3C)c2)CC1 (stereo not drawn) | inactive
46 | Cc1nn(Cc2ccc(F)cc2)c(C)c1NC(=O)c1cc(CC(C)C)on1 | inactive
47 | Cc1ccc(C)c(Cn2c(=O)n(CCC(=O)NCc3ccc4c(c3)OCO4)c(=O)c3sccc32)c1 | inactive
48 | COc1ccc(C)cc1Nc1nc2ccccc2c2nnc(C)n12 | inactive
